Laboratory results from PubChem BioAssay (NCATS).
Inconclusive results are not listed. Active and inactive are the calls of the source. The call rests on the fitted dose curve; in most records, active means well fitted curve in the direction sought with a large enough effect; inconclusive means small, poorly fitted or top-dose-only effect, or another doubt; inactive means no such curve, though single readings can be large; an effect the other way counts as inactive or inconclusive.

System: not listed separately
Test: Primary fluorescence-based thiol-reactive (MSTI) qHTS assay for identification of artifact compounds. (AID 1845221); further: nearly all actives have a fitted effect of over 65% in size; further: potency means the concentration at half of the fitted maximal effect;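 on activity change, negative = thiol reactive: thiol-reactive compounds lower the probe fluorescence signal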
Details: MSTI thiol-reactivity probe, 1 h; series mostly up to 53.8 µM; activity change, negative = thiol reactive: at the top concentration
Procedure, shortened: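 Probe: MSTI 4 uM, PBS pH 7.4, 2% DMSO. Incubation 1 h, RT, light-protected. Readout fluorescence 525/598 nm.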

| SMILES | activity change, negative = thiol reactive | Potency |
| --- | --- | --- |
| COc1ccccc1CN[C@H]1C2CCN(CC2)[C@H]1C(c1ccccc1)c1ccccc1 | 17.7% (inactive) | – |
| N#C[C@@H](O[C@@H]1O[C@H](CO[C@@H]2O[C@H](CO)[C@@H](O)[C@H](O)[C@H]2O)[C@@H](O)[C@H](O)[C@H]1O)c1ccccc1 | 12.2% [at 25.6 µM] (inactive) | – |
| COc1cc(CCNCc2ccccc2O)c(OC)cc1C#N | 17.9% (inactive) | – |
| C[C@H]1O[C@@H](O[C@H]2C[C@@H](O)[C@]3(CO)C4C(CC[C@]3(O)C2)[C@@]2(O)CC[C@H](C3=CC(=O)OC3)[C@@]2(C)C[C@H]4O)[C@@H](O)[C@@H](O)[C@H]1O (some centres not stated) | -10.9% [at 25.6 µM] (inactive) | – |
| Cc1c(Cl)cccc1S(=O)(=O)Nc1nc(CC(=O)N2CCN(C)CC2)cs1 | -8.4% (inactive) | – |
| Cc1cn(C[C@H](N)C(=O)O)c(=O)n(Cc2cc(-c3ccccc3)sc2C(=O)O)c1=O | -10.4% (inactive) | – |
| Cc1cccc(NC(=O)N[C@@H]2N=C(c3ccccc3)c3ccccc3N(C)C2=O)c1 | 579% (inactive) | – |
| COC(=O)C1(C)CCC(O)C2(C)c3c(O)cc(C(C)C)cc3C(O)C(OC(C)=O)C12 (configuration not stated) | 22.1% [at 25.6 µM] (inactive) | – |
| N#CC(OC1OC(COC2OC(CO)C(O)C(O)C2O)C(O)C(O)C1O)c1ccccc1 (configuration not stated) | 9.09% [at 25.6 µM] (inactive) | – |
| COC(=O)N1CCN(C(=O)Cc2ccc(Cl)c(Cl)c2)[C@@H](CN2CCCC2)C1 | 16.2% (inactive) | – |
| CC(=O)OC1CC(O)C(C)(C)C2CC(OC(C)=O)C3(C)C(CCC4(C)C(c5ccoc5)C(=O)C5OC543)C12C (configuration not stated) | 89.3% [at 25.6 µM] (inactive) | – |
| COC1=CC(=O)O[C@@H](/C=C/c2ccccc2)C1 | 16.1% (inactive) | – |
| CN1CCC[C@@H]1Cc1c[nH]c2ccc(Nc3ncccc3[N+](=O)[O-])cc12 | – | 1.68 µM (active) |
| C/C=C(\C)C(=O)OC1CC2C(C)(C)OC(=O)CC(OC(C)=O)C2(C)C2CC(OC(=O)C(C)C)C3(C)C(c4ccoc4)CC4OC43C12C (configuration not stated) | 26.1% [at 25.6 µM] (inactive) | – |
| C[C@@]12C[C@@H](c3ccoc3)OC(=O)C1CC[C@]1(C)[C@H]2[C@H]2C=C[C@]1(O)C(=O)O2 (some centres not stated) | 3.06% (inactive) | – |
| CN(C(=O)Cc1ccccc1)C(CN1CCCC1)c1ccccc1 (configuration not stated) | -23.6% (inactive) | – |
| COC1C(O)C(OC2CCC3(C=O)C(CCC4C3CCC3(C)C(C5=CC(=O)OC5)CCC43O)C2)OC(C)C1OC1OC(CO)C(O)C(O)C1O (configuration not stated) | 12% [at 25.6 µM] (inactive) | – |

System: Nanoluciferase (engineered Oplophorus gracilirostris luciferase)
Test: Primary Nanoluciferase (NLuc) qHTS assay for identification of artifact compounds. (AID 1845222);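 further: NLuc secreted into diluted conditioned medium of S16 cells; 0% = DMSO and -100% = no enzyme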
Details: NLuc-conditioned medium, Nano-Glo luminescence, 5 min; series mostly up to 54.1 µM; activity, negative = inhibition: at the top concentration
Procedure, shortened: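 Concentration-response data were obtained by luminescence after 5 min with Nano-Glo substrate at 1:100. The enzyme was diluted S16 NLuc-expressing cell medium, preincubated with compound for 15 min at RT. Curves were fitted with a 4-parameter Hill model.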

| SMILES | activity, negative = inhibition |
| --- | --- |
| COC1CC(=O)C23C(=O)NC(CC(C)C)C2C(C)=C(C)C(OO)C3/C=C(\C)CCC(O)C1O (configuration not stated) | 4.94% [at 25.7 µM] (inactive) |
| C[C@@H]1C(=O)O[C@H]2[C@H](O)[C@@]34[C@@H]5OC(=O)[C@@]3(O[C@@H]3OC(=O)[C@@H](O)[C@@]34[C@H](C(C)(C)C)[C@H]5O)[C@@]12O | 0.206% [at 25.7 µM] (inactive) |
| CCC1NC(=O)C2C(Cl)C(Cl)CN2C(=O)C(C(C)O)NC(=O)CC(c2ccccc2)NC(=O)C(CO)NC1=O (configuration not stated) | -3.09% [at 25.7 µM] (inactive) |
| COC1CC(OC2CCC3(C)C(CCC4C3CCC3(C)C(C5=CC(=O)OC5)C(OC(C)=O)CC43O)C2)OC(C)C1OC1OC(CO)C(O)C(O)C1O (configuration not stated) | 2.6% [at 25.7 µM] (inactive) |
| CCc1[nH]c2ccc(OC)cc2c1CCN(C)C | -4.12% (inactive) |
| COc1ccccc1CN[C@H]1C2CCN(CC2)[C@H]1C(c1ccccc1)c1ccccc1 | 4.36% (inactive) |
| N#C[C@@H](O[C@@H]1O[C@H](CO[C@@H]2O[C@H](CO)[C@@H](O)[C@H](O)[C@H]2O)[C@@H](O)[C@H](O)[C@H]1O)c1ccccc1 | -0.763% [at 25.7 µM] (inactive) |
| COc1cc(CCNCc2ccccc2O)c(OC)cc1C#N | 3.02% (inactive) |
| C[C@H]1O[C@@H](O[C@H]2C[C@@H](O)[C@]3(CO)C4C(CC[C@]3(O)C2)[C@@]2(O)CC[C@H](C3=CC(=O)OC3)[C@@]2(C)C[C@H]4O)[C@@H](O)[C@@H](O)[C@H]1O (some centres not stated) | 0% [at 25.7 µM] (inactive) |
| Cc1cn(C[C@H](N)C(=O)O)c(=O)n(Cc2cc(-c3ccccc3)sc2C(=O)O)c1=O | -0.545% (inactive) |
| COc1cc(C(=O)O[C@H]2[C@@H]3C=CO[C@@H](O[C@@H]4O[C@H](CO)[C@@H](O)[C@H](O)[C@H]4O)[C@@H]3[C@@]3(CO)O[C@@H]23)ccc1O | -1.57% [at 25.7 µM] (inactive) |
| CN1C(=O)c2ccccc2NC(=O)C1Cc1ccccc1 (configuration not stated) | -0.933% (inactive) |
| COC(=O)C1(C)CCC(O)C2(C)c3c(O)cc(C(C)C)cc3C(O)C(OC(C)=O)C12 (configuration not stated) | -2.21% [at 25.7 µM] (inactive) |
| N#CC(OC1OC(COC2OC(CO)C(O)C(O)C2O)C(O)C(O)C1O)c1ccccc1 (configuration not stated) | -1.69% [at 25.7 µM] (inactive) |
| COC(=O)N1CCN(C(=O)Cc2ccc(Cl)c(Cl)c2)[C@@H](CN2CCCC2)C1 | 2.15% (inactive) |
| CC(=O)OC1CC(O)C(C)(C)C2CC(OC(C)=O)C3(C)C(CCC4(C)C(c5ccoc5)C(=O)C5OC543)C12C (configuration not stated) | -1.23% [at 25.7 µM] (inactive) |
| COC1=CC(=O)O[C@@H](/C=C/c2ccccc2)C1 | -0.0696% (inactive) |
| COC(=O)[C@@]12C(=O)C(C)C(=O)[C@]1(C)C(C)=C[C@H]1[C@]3(C=O)CC[C@H](OC(C)=O)C(C)(C)[C@H]3CC[C@@]12C (some centres not stated) | -5.15% [at 25.7 µM] (inactive) |
| CC1C/C=C/C(O)C(O)CC/C=C/c2cc(O)cc(O)c2C(=O)O1 (configuration not stated) | -2.22% (inactive) |
| CC1=CC2/C=C(\C)CCC(O)C3OC(C)(C)OC3CC(=O)OC23C(=O)NC(CC(C)C)C3C1C (configuration not stated) | -8.26% [at 25.7 µM] (inactive) |
| CC(=O)O[C@H]1C[C@@H](OC(C)=O)C(C)(C)C2C[C@@H](O)[C@]3(C)C(CC[C@@]4(C)[C@H](C5=CC(=O)OC5O)C[C@H]5O[C@]543)[C@]21C (some centres not stated) | 0.885% [at 25.7 µM] (inactive) |
| C/C=C(\C)C(=O)OC1CC2C(C)(C)OC(=O)CC(OC(C)=O)C2(C)C2CC(OC(=O)C(C)C)C3(C)C(c4ccoc4)CC4OC43C12C (configuration not stated) | -2.35% [at 25.7 µM] (inactive) |
| CN1C(=O)c2ccccc2NC(=O)[C@]12O[C@@H]2c1ccccc1 | -2.03% (inactive) |
| C[C@@]1(C(=O)O)CC[C@]2(C)CC[C@]3(C)C4=CC(=O)c5cc(O)c(O)cc5[C@]4(C)CC[C@@]3(C)[C@@H]2C1 | 0% [at 25.7 µM] (inactive) |
| C[C@@]12C[C@@H](c3ccoc3)OC(=O)C1CC[C@]1(C)[C@H]2[C@H]2C=C[C@]1(O)C(=O)O2 (some centres not stated) | 2.93% (inactive) |
| CN(C(=O)Cc1ccccc1)C(CN1CCCC1)c1ccccc1 (configuration not stated) | 1.97% (inactive) |
| COC(=O)C1(C)CCC(O)C2(C)c3cc(O)c(C(C)C)cc3C(O)C(OC(C)=O)C12 (configuration not stated) | 3.43% [at 25.7 µM] (inactive) |
| COC1C(O)C(OC2CCC3(C=O)C(CCC4C3CCC3(C)C(C5=CC(=O)OC5)CCC43O)C2)OC(C)C1OC1OC(CO)C(O)C(O)C1O (configuration not stated) | 0.301% [at 25.7 µM] (inactive) |
| COCC1OC(=O)c2coc3c2C1(C)C1=C(C3=O)C2CCC(=O)C2(C)CC1O (configuration not stated) | 4.23% (inactive) |
| CC(C)(O)[C@H]1O[C@H]2CC[C@@]3(C)[C@@](O)(CC[C@H]4Cc5c([nH]c6ccccc56)[C@@]43C)C2=CC1=O | -2.02% [at 25.7 µM] (inactive) |
